Values joined by “and” are separate entries in the source; they are usually repeats but may differ in a detail not shown here. Identical values can stand only once. Records with an inconclusive call do not appear. More than one record can exist for a structure, and the calls need not agree. Active and inactive are the calls of the source. Rule for the calls, unless noted: active = hit-call score of the fitted dose curve at least 0.9, where 1 is the maximum; inconclusive = response in the unintended direction; inactive = score below 0.9.

In experiment [1] the test system is frog Estrogen Receptor (ER2), gene 100174814. Put plainly: ATG_frER2_XSP2: Attagene TRANS-FACTORIAL Multi-Species (XSP2) HepG2 Assay for frog Estrogen Receptor (ER2) (AID 2283828). In short, it runs like this: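 Human liver HepG2, transient MRTU transfection (TRANS format, exogenous NR–Gal4). 24 h cpd exposure. Total RNA → RT → PCR → FAM label → HpaI cut → CE. Positive direction vs DMSO.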

The target of experiment [2] is Peroxisome proliferator-activated receptor gamma (Homo sapiens) (UniProt P37231). Put plainly: ATG_hPPARg_XSP2: Attagene TRANS-FACTORIAL Multi-Species (XSP2) HepG2 Assay for human Peroxisome Proliferator-activated Receptor gamma (PPARg) (AID 2283829).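 Note: actives raise reporter mRNA above DMSO so AC50 reflects PPARg activation.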 The gist of the method: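 Reporter transcripts were measured by RT-PCR, fluorescent labeling, HpaI digestion and capillary electrophoresis, relative to DMSO, 24 h post-dosing. Transiently transfected HepG2 expressed NR-Gal4 chimeras regulating GAL4-UAS reporters; medium contained 3 nM 6-alpha-fluorotestosterone plus 1.5 nM norgestrel.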

Experiment [3] concerns the target mouse Peroxisome Proliferator-activated Receptor gamma (PPARg), Pparg (gene 19016) (UniProt P37238). Put plainly: ATG_mPPARg_XSP2: Attagene TRANS-FACTORIAL Multi-Species (XSP2) HepG2 Assay for mouse Peroxisome Proliferator-activated Receptor gamma (PPARg) (AID 2283830).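 Note: hits are gains in reporter mRNA above DMSO so AC50 marks activation.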 In short, it runs like this: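 HepG2 cells transiently transfected with GAL4-UAS reporter units for chimeric NR-Gal4 proteins including mouse PPARg, exposed 24 h; medium contained 3 nM 6-alpha-fluorotestosterone and 1.5 nM norgestrel. Reporter mRNA quantified by RT-PCR, HpaI digestion and capillary electrophoresis, vs DMSO.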

Experiment [4] concerns the target Nuclear receptor subfamily 1 group I member 2 (Mus musculus) (UniProt O54915). The experiment is described as follows: ATG_mPXR_XSP2: Attagene TRANS-FACTORIAL Multi-Species (XSP1) HepG2 Assay for mouse Pregnane X Receptor (PXR) (AID 2283831). In short, it runs like this:
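Reporter transcripts measured after 24 h dosing by RT-PCR with 6-FAM labelling, HpaI digestion and capillary electrophoresis. Transiently transfected HepG2 with NR-Gal4 chimeras; increase over DMSO baseline scored.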

Experiment [5] concerns the target zebrafish Thyroid Hormone Receptor alpha (TRa), thraa (gene 30670) (UniProt Q98867). Put plainly: ATG_zfTRa_XSP2: Attagene TRANS-FACTORIAL Multi-Species (XSP1) HepG2 Assay for zebrafish Thyroid Hormone Receptor alpha (TRa) (AID 2283832).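 Note: actives raise zebrafish TRa-Gal4 reporter transcript above DMSO baseline.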 The gist of the method:
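Transient transfection of human HepG2 with GAL4-UAS reporter units, then 24 h chemical treatment. RNA isolated, reverse-transcribed, PCR-amplified, FAM-labelled, HpaI-digested and run on capillary electrophoresis. Gain-of-signal relative to DMSO.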

In experiment [6] the test system is zebrafish Peroxisome Proliferator-activated Receptor gamma (PPARg), gene 557037. The experiment is described as follows: ATG_zfPPARg_XSP2: Attagene TRANS-FACTORIAL Multi-Species (XSP2) HepG2 Assay for zebrafish Peroxisome Proliferator-activated Receptor gamma (PPARg) (AID 2283833).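 Note: actives increase reporter signal over DMSO so AC50 reflects activation.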 The gist of the method:
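After 24 h chemical exposure, RNA from transiently transfected HepG2 (chimeric NR-Gal4 TRANS reporters) was reverse-transcribed, PCR-amplified, 6-FAM-labelled, HpaI-cut and sized by capillary electrophoresis. Induction was scored in the positive direction relative to DMSO.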

The test system of experiment [7] is turtle Thyroid Hormone Receptor, alpha (TRa), gene 101949057. The experiment is described as follows: ATG_trTRa_XSP2: Attagene TRANS-FACTORIAL Multi-Species (XSP1) HepG2 Assay for turtle Thyroid Hormone Receptor, alpha (TRa) (AID 2283834).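 Note: hits raise reporter mRNA over the DMSO baseline so AC50 marks activators.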 In short, it runs like this: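 Turtle TRa-Gal4 chimera activity in transfected human HepG2 cells: reporter transcripts quantified by RT-PCR, 6-FAM labelling and capillary electrophoresis 24 h post-dosing; positive direction versus DMSO, medium containing 3 nM 6-alpha-fluorotestosterone and 1.5 nM norgestrel.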

The target of experiment [8] is zebrafish Thyroid Hormone Receptor beta (TRb), thrb (gene 30607) (UniProt Q9PVE4). The experiment is described as follows: ATG_zfTRb_XSP2: Attagene TRANS-FACTORIAL Multi-Species (XSP1) HepG2 Assay for zebrafish Thyroid Hormone Receptor beta (TRb) (AID 2283836). In short, it runs like this: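 Human liver HepG2, transient MRTU transfection (NR-Gal4 chimeras, GAL4-UAS reporters); 24 h compound exposure; total RNA → oligo(dT) RT → PCR → 6-FAM label → HpaI cut → CE fluorescence. DMSO = negative control/baseline.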

Experiment [9] can be described thus: ATG_XTT_Cytotoxicity_XSP2: Cytotoxicity Assessment in the Attagene TRANS-FACTORIAL Multi-Species (XSP2) HepG2 Assay (AID 2283837). The gist of the method:
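HepG2 cells, transiently transfected with multiple reporter constructs, exposed to chemical for 24 h. Cell number assessed with XTT fluorescence read-out; loss of signal fitted relative to DMSO.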

The target in experiment [10] is human Thyroid hormone Receptor alpha (TRa), THRA (gene 7067) (UniProt P10827). Put plainly: ATG_hTRa_XSP2: Attagene TRANS-FACTORIAL Multi-Species (XSP2) HepG2 Assay for human Thyroid hormone Receptor alpha (TRa) (AID 2283838). The gist of the method: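 HepG2 cells were transiently transfected with GAL4-UAS reporter units for chimeric human TRa-Gal4 and dosed for 24 hours, with 3 nM 6-alpha-fluorotestosterone and 1.5 nM norgestrel present. Reporter mRNA was quantified by RT-PCR, FAM labelling and capillary electrophoresis, with gain of signal fitted versus DMSO.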

Experiment [11] has as its target frog Thyroid hormone Receptor alpha (TRa), thra-a (gene 397942) (UniProt P15204). The experiment is described as follows: ATG_frTRa_XSP2: Attagene TRANS-FACTORIAL Multi-Species (XSP2) HepG2 Assay for frog Thyroid hormone Receptor alpha (TRa) (AID 2283839).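 For AC50: AC50 reflects induction of frog TRa-driven reporter mRNA above DMSO baseline.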 The gist of the method:
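Reporter transcripts were measured by RT-PCR with capillary electrophoresis after 24 h dosing of HepG2 carrying transiently transfected multi-reporter units, including a chimeric frog TRa-GAL4 construct. Activity was taken as increase over DMSO vehicle.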

In experiment [12] the target is human Thyroid hormone Receptor beta (TRb), THRB (gene 7068) (UniProt P10828). Put plainly: ATG_hTRb_XSP2: Attagene TRANS-FACTORIAL Multi-Species (XSP2) HepG2 Assay for human Thyroid hormone Receptor beta (TRb) (AID 2283840).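 Note: actives raise reporter mRNA so potency reflects agonist-like gain of signal.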 In short, it runs like this:
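Activity of exogenous human TRb–Gal4 fusion measured by reporter mRNA from RT-PCR and capillary electrophoresis, 24 h after dosing transfected HepG2. 6-alpha-fluorotestosterone (3 nM) and norgestrel (1.5 nM) present. Gain-of-signal fit relative to DMSO.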

Experiment [13] deals with Sodium/Iodide Symporter (NIS), SLC5A5 (gene 6528). Put plainly: CPHEA_Stoker_NIS_Inhibition_RAIU: CPHEA's Radioactive Iodide Uptake (RAIU) Assay for Sodium/Iodide Symporter (NIS) Inhibition, Stoker and Laws Labs (AID 2283841). The gist of the method: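 Iodide uptake read as CPM of intracellular 125I (final 329 pM) after 2 h room-temperature exposure in HEPES-buffered HBSS, pH 7.4. Human NIS-expressing HEK293T cells; six concentrations 0.001–100 uM, 0.5% DMSO, normalised to DMSO wells.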

Experiment [14] can be described thus: CPHEA_Stoker_NIS_Cytotoxicity: Cytotoxicity Assessment for CPHEA's Radioactive Iodide Uptake (RAIU) Assay for Sodium/Iodide Symporter (NIS) Inhibition, Stoker and Laws Labs (AID 2283897).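 For AC50: active means loss of ATP signal versus DMSO meaning cytotoxicity.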 The gist of the method: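 CellTiter-Glo ATP luminescence gauged viability in HEK293T cells expressing human NIS after 2 h chemical exposure. Concentrations ran 0.001–100 uM in 0.5% DMSO; DMSO served as baseline for the loss-of-signal fit.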

Experiment [15] is described as follows: ATG_M_61_XSP2: Attagene TRANS-FACTORIAL Multi-Species (XSP2) HepG2 Assay for M61 Transcription Factor (Internal Marker) (AID 2283835; active = hit-call score of the fitted dose curve at least 0.9, where 1 is the maximum; inactive = score below 0.9;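 note: reporter mRNA of an internal background marker read by RT-PCR and capillary electrophoresis; active means a rise in signal above the DMSO baseline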). The gist of the method:
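HepG2 cells transiently transfected with multiple GAL4-UAS reporter units; 3 nM 6-alpha-fluorotestosterone and 1.5 nM norgestrel present to stimulate androgen receptor. After 24 h compound exposure, reporter mRNA measured by RT-PCR and capillary electrophoresis fluorescence, gain-of-signal versus DMSO baseline.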

Experiment [16] is described as follows: CEETOX_H295R_OHPREG_noMTC: CeeTox H295R High-throughput Steroidogenesis Assay for OH-Pregnenolone (OHPREG), maximum tolerated concentration (MTC) filtered results only (AID 2283912; active = hit-call score of the fitted dose curve at least 0.9, where 1 is the maximum; inactive = score below 0.9). As to conditions: actives raise or lower the signal. The gist of the method: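 H295R human adrenal cells, forskolin-prestimulated (10 uM, 48 h), then exposed to test chemical in 0.1% DMSO for 48 h. 17alpha-hydroxypregnenolone in medium measured by HPLC-MS/MS after MTBE extraction; bidirectional fit versus DMSO, concentrations not MTC-filtered.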

Experiment [17] is described as follows: CEETOX_H295R_OHPROG_noMTC: CeeTox H295R High-throughput Steroidogenesis Assay for OH-Progesterone (OHPROG), maximum tolerated concentration (MTC) filtered results only (AID 2283914; active = hit-call score of the fitted dose curve at least 0.9, where 1 is the maximum; inactive = score below 0.9). As to conditions: actives raise or lower the signal. In short, it runs like this: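 H295R human adrenal cells prestimulated 48 h with 10 uM forskolin, then exposed 48 h to test chemical (0.1% DMSO final). Medium 17alpha-hydroxyprogesterone extracted with MTBE, quantified by HPLC-MS/MS; bidirectional fit versus DMSO, concentrations not MTC-filtered.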

A short description of experiment [18]: CEETOX_H295R_ANDR_noMTC: CeeTox H295R High-throughput Steroidogenesis Assay for Androstenedione (ANDR), maximum tolerated concentration (MTC) filtered results only (AID 2283915; active = hit-call score of the fitted dose curve at least 0.9, where 1 is the maximum; inactive = score below 0.9). As to conditions: actives raise or lower the signal. The gist of the method: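 H295R cells, passage 10 or below, prestimulated 48 h with 10 uM forskolin, then exposed 48 h to chemical in 0.1% DMSO. Medium androstenedione extracted with MTBE, quantified by HPLC-MS/MS; concentrations not MTC-filtered; bidirectional fit versus DMSO.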

human Thyroid hormone Receptor beta (TRb), THRB (gene 7068), sequence (P10828 whole entry, looked up, the tested form may be a part): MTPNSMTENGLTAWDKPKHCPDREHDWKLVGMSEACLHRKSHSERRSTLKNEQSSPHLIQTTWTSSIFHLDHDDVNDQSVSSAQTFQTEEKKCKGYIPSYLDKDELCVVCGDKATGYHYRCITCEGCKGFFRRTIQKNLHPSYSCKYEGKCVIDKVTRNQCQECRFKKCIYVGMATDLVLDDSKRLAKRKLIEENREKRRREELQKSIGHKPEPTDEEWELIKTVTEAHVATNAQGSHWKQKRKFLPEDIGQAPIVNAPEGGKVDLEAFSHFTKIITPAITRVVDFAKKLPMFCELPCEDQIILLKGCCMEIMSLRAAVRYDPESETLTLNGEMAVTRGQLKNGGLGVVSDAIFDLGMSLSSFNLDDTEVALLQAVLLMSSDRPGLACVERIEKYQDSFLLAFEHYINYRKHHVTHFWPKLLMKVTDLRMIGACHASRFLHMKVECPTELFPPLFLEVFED
Peroxisome proliferator-activated receptor gamma (Homo sapiens), sequence (P37231 whole entry, looked up, the tested form may be a part): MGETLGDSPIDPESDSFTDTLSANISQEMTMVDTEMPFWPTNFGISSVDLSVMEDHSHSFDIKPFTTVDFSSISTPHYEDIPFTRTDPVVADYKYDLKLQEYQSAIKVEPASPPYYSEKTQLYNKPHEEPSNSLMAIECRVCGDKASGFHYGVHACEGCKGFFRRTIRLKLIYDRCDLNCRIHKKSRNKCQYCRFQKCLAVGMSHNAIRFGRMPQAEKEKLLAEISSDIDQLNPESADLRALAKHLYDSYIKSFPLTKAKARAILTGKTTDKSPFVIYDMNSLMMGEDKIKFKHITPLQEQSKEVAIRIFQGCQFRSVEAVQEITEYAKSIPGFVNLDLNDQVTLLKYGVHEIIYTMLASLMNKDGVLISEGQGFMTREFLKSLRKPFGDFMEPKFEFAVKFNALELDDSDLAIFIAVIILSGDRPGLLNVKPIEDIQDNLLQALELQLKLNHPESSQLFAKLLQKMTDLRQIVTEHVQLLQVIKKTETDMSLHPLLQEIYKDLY
frog Thyroid hormone Receptor alpha (TRa), thra-a (gene 397942), sequence (P15204 whole entry, looked up, the tested form may be a part): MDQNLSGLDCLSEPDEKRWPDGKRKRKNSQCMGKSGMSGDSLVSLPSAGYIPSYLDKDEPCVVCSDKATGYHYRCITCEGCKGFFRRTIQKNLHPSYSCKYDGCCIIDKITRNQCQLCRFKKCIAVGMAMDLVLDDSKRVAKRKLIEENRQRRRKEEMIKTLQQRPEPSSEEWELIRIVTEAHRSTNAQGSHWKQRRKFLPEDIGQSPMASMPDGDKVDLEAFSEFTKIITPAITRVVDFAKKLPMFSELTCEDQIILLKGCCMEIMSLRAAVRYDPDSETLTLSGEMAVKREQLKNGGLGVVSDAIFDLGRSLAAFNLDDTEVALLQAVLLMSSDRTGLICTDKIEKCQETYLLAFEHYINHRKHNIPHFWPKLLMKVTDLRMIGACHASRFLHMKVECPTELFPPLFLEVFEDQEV
Nuclear receptor subfamily 1 group I member 2 (Mus musculus), sequence (O54915 whole entry, looked up, the tested form may be a part): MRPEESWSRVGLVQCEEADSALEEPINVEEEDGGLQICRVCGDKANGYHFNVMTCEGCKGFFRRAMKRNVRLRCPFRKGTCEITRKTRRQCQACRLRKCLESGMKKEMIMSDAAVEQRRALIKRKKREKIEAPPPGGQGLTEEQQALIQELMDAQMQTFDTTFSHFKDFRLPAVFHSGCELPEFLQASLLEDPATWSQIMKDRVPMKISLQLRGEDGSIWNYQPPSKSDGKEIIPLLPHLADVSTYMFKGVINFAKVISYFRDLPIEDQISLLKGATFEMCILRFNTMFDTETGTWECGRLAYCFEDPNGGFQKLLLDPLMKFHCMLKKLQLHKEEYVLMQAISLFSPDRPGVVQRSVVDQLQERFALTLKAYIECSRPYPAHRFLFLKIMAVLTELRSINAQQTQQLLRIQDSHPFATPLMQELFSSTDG
zebrafish Thyroid Hormone Receptor alpha (TRa), thraa (gene 30670), sequence (Q98867 whole entry, looked up, the tested form may be a part): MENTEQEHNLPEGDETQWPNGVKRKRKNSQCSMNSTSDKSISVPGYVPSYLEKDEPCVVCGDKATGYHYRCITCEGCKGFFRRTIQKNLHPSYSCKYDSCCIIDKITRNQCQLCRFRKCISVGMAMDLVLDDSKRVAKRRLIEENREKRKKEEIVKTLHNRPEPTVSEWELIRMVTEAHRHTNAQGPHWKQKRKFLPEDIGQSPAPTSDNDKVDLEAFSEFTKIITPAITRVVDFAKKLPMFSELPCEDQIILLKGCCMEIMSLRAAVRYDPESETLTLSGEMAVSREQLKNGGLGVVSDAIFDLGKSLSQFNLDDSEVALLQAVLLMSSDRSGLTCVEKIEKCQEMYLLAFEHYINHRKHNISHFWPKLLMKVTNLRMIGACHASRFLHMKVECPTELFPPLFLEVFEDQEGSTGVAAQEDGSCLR
mouse Peroxisome Proliferator-activated Receptor gamma (PPARg), Pparg (gene 19016), sequence (P37238 whole entry, looked up, the tested form may be a part): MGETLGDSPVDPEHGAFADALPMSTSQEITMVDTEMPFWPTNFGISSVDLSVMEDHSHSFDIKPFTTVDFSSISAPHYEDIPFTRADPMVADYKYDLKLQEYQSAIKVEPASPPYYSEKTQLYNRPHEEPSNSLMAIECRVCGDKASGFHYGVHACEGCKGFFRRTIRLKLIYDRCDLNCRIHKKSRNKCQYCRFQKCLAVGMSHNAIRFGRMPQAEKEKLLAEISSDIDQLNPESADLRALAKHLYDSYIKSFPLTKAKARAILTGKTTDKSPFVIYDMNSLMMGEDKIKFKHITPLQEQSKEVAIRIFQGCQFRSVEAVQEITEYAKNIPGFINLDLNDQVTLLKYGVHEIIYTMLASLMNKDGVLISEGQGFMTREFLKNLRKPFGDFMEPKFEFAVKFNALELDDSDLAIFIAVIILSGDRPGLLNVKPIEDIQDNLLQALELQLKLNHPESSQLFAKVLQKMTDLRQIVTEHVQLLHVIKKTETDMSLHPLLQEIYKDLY
zebrafish Thyroid Hormone Receptor beta (TRb), thrb (gene 30607), sequence (Q9PVE4 whole entry, looked up, the tested form may be a part): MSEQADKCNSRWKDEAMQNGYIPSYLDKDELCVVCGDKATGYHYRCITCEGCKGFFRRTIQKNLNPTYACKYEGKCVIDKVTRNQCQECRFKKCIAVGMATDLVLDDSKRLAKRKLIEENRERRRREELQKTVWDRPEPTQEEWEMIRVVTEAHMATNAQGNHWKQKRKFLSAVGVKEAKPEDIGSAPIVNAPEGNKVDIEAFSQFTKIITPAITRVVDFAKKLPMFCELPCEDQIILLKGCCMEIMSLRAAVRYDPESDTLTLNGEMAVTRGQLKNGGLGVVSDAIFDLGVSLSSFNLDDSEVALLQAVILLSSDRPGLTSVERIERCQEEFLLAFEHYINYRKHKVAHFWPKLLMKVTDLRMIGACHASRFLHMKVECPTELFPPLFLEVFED
human Thyroid hormone Receptor alpha (TRa), THRA (gene 7067), sequence (P10827 whole entry, looked up, the tested form may be a part): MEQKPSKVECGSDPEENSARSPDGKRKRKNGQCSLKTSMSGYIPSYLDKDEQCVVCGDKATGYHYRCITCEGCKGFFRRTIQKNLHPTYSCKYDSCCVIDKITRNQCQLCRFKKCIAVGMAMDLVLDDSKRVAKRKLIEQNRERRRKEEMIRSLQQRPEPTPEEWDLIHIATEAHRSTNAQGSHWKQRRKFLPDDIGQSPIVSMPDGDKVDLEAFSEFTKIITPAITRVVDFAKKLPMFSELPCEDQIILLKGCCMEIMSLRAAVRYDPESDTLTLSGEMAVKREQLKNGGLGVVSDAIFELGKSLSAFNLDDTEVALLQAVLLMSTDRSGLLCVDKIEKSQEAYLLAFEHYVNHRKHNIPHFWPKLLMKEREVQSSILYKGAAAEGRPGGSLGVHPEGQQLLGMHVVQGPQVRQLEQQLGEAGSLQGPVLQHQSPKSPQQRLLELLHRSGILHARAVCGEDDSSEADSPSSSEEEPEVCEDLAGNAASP

Regarding `O=c1cc(-c2ccc(O)cc2)oc2cc(O)cc(O)c12`, the AC50 – broadly, the midpoint of the concentration-response curve, whichever way the signal moves – in experiment [1] was 3.85 µM (active) and 215 nM (active); in experiment [2], 27.8 µM (active) and 12.8 µM (active); in [3], 27.5 µM (active) and 16.2 µM (active); in experiment [4], 26.9 µM (active); in experiment [7] it was 26.7 µM (active); in experiment [10], 6.26 µM (active). Also, the half-maximal activity concentration (AC50) in [11] is 39.2 µM (active) and 44.6 µM (active); in [12], 7.81 µM (active). In addition, the outcome in experiment [5], in [6], in experiment [7], in experiment [8], in experiment [9] and in experiment [10] was inactive. In addition, the molecule was classed as inactive in experiment [12], in [13] and in experiment [14].

Consider `CCCCCC(=O)O[C@]1(C(C)=O)CC[C@H]2[C@@H]3CCC4=CC(=O)CC[C@]4(C)[C@H]3CC[C@@]21C`, for which the outcome in experiment [1], in experiment [4], in experiment [5], in experiment [15], in experiment [8] and in experiment [9] was inactive. Further, the molecule was classed as inactive in experiment [12], in experiment [13] and in [14]. Moreover, the AC50 in experiment [2] is 2.88 µM (active) and 2.34 µM (active); in experiment [3], 7.63 µM (active) and 3.17 µM (active); in experiment [6] it was 132 µM (active).

Turning to `CC/C(=C(\c1ccccc1)c1ccc(OCCN(C)C)cc1)c1ccccc1`, the call in experiment [4], in experiment [5], in [6], in experiment [15], in experiment [8] and in [11] was inactive. Besides, the molecule was called inactive in experiment [12], in experiment [13] and in experiment [14]. Moreover, the AC50 in [14] is 36.2 µM (active).

Turning to `CCC(C)COC(=O)CC(C)C` (centres undefined), the result in experiment [13] was inactive.

Take `O=C(O)C(F)(F)OC(F)(F)C(F)(F)OC(F)(F)C(F)(F)C(F)(F)C(F)(F)F`: the outcome in experiment [13] was inactive.

On to `COC(=O)c1cccc(C(=O)OC)c1`, for which the call in experiment [16], in experiment [17] and in experiment [18] was inactive.

`CCCCCCCCCOS(=O)(=O)O`: the result in experiment [14] was inactive.

As to `C#C[C@]1(O)CC[C@H]2[C@@H]3CCc4cc(O)ccc4[C@H]3CC[C@@]21C`, the AC50 in [1] is 1.35 nM (active); in experiment [12], 0.0262 µM (active). For the same molecule, the molecule was called inactive in experiment [2], in experiment [5], in experiment [7], in experiment [15], in experiment [8] and in [13]. The result in experiment [14] was inactive.

The values above are taken from PubChem BioAssay (EPA / NIEHS).
